Assay outcomes as filed in PubChem.
N-glyco inh: blocks N-linked glycosylation in D54 reporter cells. D54 ERlucT glycosylation luciferase reporter, 24 h; percent of 100 nM tunicamycin response. reporter increase, % at 12.5 µM. actives 0.23% (n = 360,000);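 active = mean luciferase reporter signal, scaled so untreated is 0 and the glycosylation-blocking control 100, at or above a set limit in every replicate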;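 note: luciferase carries N-glycosylation sites so blocking glycosylation raises the light; 0% = median of neutral control wells and 100% = median of 100 nM tunicamycin wells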
CASP6 VEID inh: inhibitors of human caspase-6 | purified caspase-6, Z-VEID-R110 cleavage fluorescence | actives 0.53% (n = 350,000) | inhibition, % at 12.5 µM | P55212;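 active = mean inhibition across replicates at least about 35%, with every replicate also reaching that limit, limit read from the data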;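 note: 0% = median of neutral control wells and 100% = no fluorescence left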
CDK5 inh: blocks human CDK5/p35 kinase activity. actives 0.01% (n = 330,000). Recombinant CDK5/p35, ADP-Glo luminescence, 60 min. inhibition, % at 10 µM;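 active = highest replicate inhibition of at least 50% and at least 75% of replicates reaching 50%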;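 note: plate controls were DMSO neutral control for no effect and GW8510 at 10 µM for full effect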
NSD2 HMT inh: inhibitors of human histone methyltransferase NSD2. O96028. NSD2 peptide methylation, AlphaScreen, 120 min. inhibition, % at 12.5 µM. actives 0.54% (n = 310,000). AID 743445; in the data active = inhibition above about 50%
ALR H2O2 inh: human ALR oxidase inhibition via reduced H2O2 | P55789 | purified ALR, DTT oxidation, H2O2 HRP-luminol luminescence | inhibition, % (no concentration beside the values) | actives 3.8% (n = 290,000);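 active = mean replicate inhibition above about 79%, with every replicate also reaching it, limit read from the data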
Target sequence (P55789 whole entry, looked up): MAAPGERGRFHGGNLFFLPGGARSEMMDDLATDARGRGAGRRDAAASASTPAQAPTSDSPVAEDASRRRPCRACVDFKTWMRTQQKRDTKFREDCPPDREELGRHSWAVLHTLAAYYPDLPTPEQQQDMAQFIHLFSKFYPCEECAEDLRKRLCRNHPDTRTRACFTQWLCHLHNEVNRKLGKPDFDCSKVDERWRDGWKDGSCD
SUMO Mot1 rescue: inhibitors of SUMOylation pathway: yeast Mot1-301 growth rescue; actives 1% (n = 320,000); growth rescue, % at 18.8 µM; AID 2716; S. cerevisiae Mot1-301 growth rescue, ATP luminescence, 38.5C; percent above DMSO median, 100 means doubled;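 active = every valid replicate shows activation above 250% relative to neutral control wells; inactive = the rest, any valid replicate at or below 250%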;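 note: OY570 slx delta 5 strain wells were the positive control but not used for scaling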
Numbers without * were called inactive. An excerpt weighted towards active compounds, which were near 3.9% of everything screened.

CC(C)CCNC(=O)COC(=O)/C=C/c1ccc2ccccc2n1 was read as N-glyco inh 0, CASP6 VEID inh -11, CDK5 inh 2, NSD2 HMT inh -1, ALR H2O2 inh 97* and SUMO Mot1 rescue -11.
CCN(CC)S(=O)(=O)c1ccc(C(=O)N2CCN=C2SCc2cccnc2)cc1 was read as N-glyco inh -1, CDK5 inh -1, NSD2 HMT inh -3, ALR H2O2 inh 99* and SUMO Mot1 rescue 169.
For CCN(CC)c1ccc(NC(=O)COc2ccc(-n3cnnn3)cc2)cc1 the results were N-glyco inh 7, CASP6 VEID inh -2, CDK5 inh 2, NSD2 HMT inh 3, ALR H2O2 inh 99* and SUMO Mot1 rescue 5.
O=C(O)C/C(=C\c1cc(Cl)c2c(c1)OCO2)c1nc2ccccc2s1 was read as N-glyco inh 1, CASP6 VEID inh 60*, CDK5 inh -4, NSD2 HMT inh 8, ALR H2O2 inh 12 and SUMO Mot1 rescue -22.
Screening CN1CCC(=O)N([C@H](CSc2ccccc2)c2ccccc2)CC1 returned N-glyco inh 0, CDK5 inh 1, ALR H2O2 inh 13 and SUMO Mot1 rescue -6.
`O=C(NC1CC2CCC(C1)N2Cc1nnnn1Cc1ccco1)NC12CC3CC(CC(C3)C1)C2` (stereo unspecified) gave N-glyco inh -3, CDK5 inh 0, NSD2 HMT inh 7, ALR H2O2 inh 80* and SUMO Mot1 rescue 4.
For CN(C)c1ccc(CNC(=O)c2ccc(CNc3c(N4CCCCC4)c(=O)c3=O)cc2)cc1 the results were N-glyco inh -1, CASP6 VEID inh 3, CDK5 inh 0, ALR H2O2 inh 98* and SUMO Mot1 rescue -6.
For C[C@@H]1CN([C@H](C)CO)C(=O)c2cc(NS(=O)(=O)c3ccc(Cl)cc3)ccc2O[C@H]1CN(C)C(=O)Nc1ccc2c(c1)OCO2 the results were CASP6 VEID inh -3.
`CC(NC(=O)C(=O)N1CCOCC1)C(c1cccs1)N1CCN(c2ccccc2)CC1` (stereo unspecified) gave N-glyco inh 4, CASP6 VEID inh 1, CDK5 inh 0, NSD2 HMT inh -4, ALR H2O2 inh 98* and SUMO Mot1 rescue 6.
COCC(=O)N(C)C[C@@H]1Oc2cc(C#CCC(C)C)ccc2S(=O)(=O)N([C@H](C)CO)C[C@H]1C was read as CASP6 VEID inh 2.
Screening CCNC(=S)Nc1ccc(Oc2ccccc2)cc1 returned N-glyco inh -3, CASP6 VEID inh 0, CDK5 inh 0, NSD2 HMT inh 19 and ALR H2O2 inh 4.
Screening CCc1nnc(N2C(=O)c3ccc(Oc4ccc([N+](=O)[O-])cc4)cc3C2=O)s1 returned N-glyco inh -1, CASP6 VEID inh 4, CDK5 inh -2, NSD2 HMT inh 0, ALR H2O2 inh 93* and SUMO Mot1 rescue -17.
CCN(CC)c1ccc2cc(NC(=O)CCC(=O)O)c(=O)oc2c1 was read as N-glyco inh 0, CDK5 inh -2, ALR H2O2 inh 99* and SUMO Mot1 rescue -7.
CCCCCCC(=O)N(O)C1CC(=O)N(c2ccc(F)cc2)C1=O (stereo unspecified) was read as N-glyco inh 78*, CASP6 VEID inh 0, CDK5 inh -1, NSD2 HMT inh 0, ALR H2O2 inh 8 and SUMO Mot1 rescue 194.
Screening CCCOc1ccc(C(=O)NNC(=S)NC(=O)c2ccccc2)cc1 returned N-glyco inh 2, CASP6 VEID inh -4, CDK5 inh 1, NSD2 HMT inh 1, ALR H2O2 inh 22 and SUMO Mot1 rescue -2.
Screening Cc1sc2nc(CSCC(=O)NC(C)(C)C)[nH]c(=O)c2c1C returned N-glyco inh 1, CASP6 VEID inh 0, CDK5 inh -1, NSD2 HMT inh -2, ALR H2O2 inh 99* and SUMO Mot1 rescue -8.
CCOC(=O)c1cc2sc(C)cc2n1CC(=O)N1CCN(C(=O)c2ccco2)CC1 was read as N-glyco inh 4, CDK5 inh -3, NSD2 HMT inh 1, ALR H2O2 inh 99* and SUMO Mot1 rescue 40.
CC(=O)Oc1ccc(C)cc1-n1nc2ccccc2n1 was read as N-glyco inh -4, CDK5 inh 0, NSD2 HMT inh -3, ALR H2O2 inh 40 and SUMO Mot1 rescue -3.
For COc1cc(CC2COC(=O)C2(O)Cc2ccc(O)c(OC)c2)ccc1O (stereo unspecified) the results were N-glyco inh 2, CASP6 VEID inh 0, CDK5 inh -1, ALR H2O2 inh 87* and SUMO Mot1 rescue -1.
